Results as given in PubChem BioAssay AID463173 (ICCB-Longwood Screening Facility, Harvard Medical School, 2010).
In all, about 52,000 compounds went through this assay and about 1,700 (3.3%) were called active. No stated cut-off is given here; in the data, active means survival mostly below about 52% (no sharp cut-off); inactive means mostly above about 56%. The full list was thinned out, with actives kept by preference.

The compounds below were run on Wild type (assay: growth inhibition of S. aureus wild type versus tarO mutant, primary screen, teichoic acid synthesis inhibitors, RN4220, OD600 (AID 463173)). Settings: S. aureus RN4220 wild type/DeltatarO growth, OD600, 18 h, active compounds read low, screened at 18.75 µg/mL (by protocol).

Row | SMILES | survival
1 | O=C(CSc1nnc(CNC(=O)c2ccccc2F)n1-c1ccccc1)Nc1ccccc1F | 66% (inactive)
2 | CCn1c2ccccc2c2cc(CN3CCN(Cc4cccc(Cl)c4)CC3)ccc21 | 0% (active)
3 | O=C(CCN1CCCCC1)Nc1ccccc1 | 110% (inactive)
4 | Cn1c(=O)c2c(-c3ccccc3)n3c(c2n(C)c1=O)C(c1ccco1)Nc1ccccc1-3 (stereo unspecified) | 85% (inactive)
5 | O=C(NCCc1csc2nc(-c3ccccc3F)nn12)C(=O)Nc1cc(F)ccc1F | 63% (inactive)
6 | O=C(NCc1ccccc1)c1cc2ccc3cccnc3c2[nH]1 | 73% (inactive)
7 | CCOc1ccc(Nc2c(S(=O)(=O)c3ccccc3)cnc3ccc(CC)cc23)cc1 | 4% (active)
8 | COc1ccc(OC)c(NC(=O)c2cc3c(=O)oc4ccccc4c3s2)c1 | 103% (inactive)
9 | COc1ccc(Cl)cc1NC(=O)Cn1nc(C(F)(F)F)c2c1CCC2 | 84% (inactive)
10 | CCOCCCn1c(SCC(=O)Nc2ccccc2OC)nc2c(oc3ccccc32)c1=O | 81% (inactive)
11 | CN1c2ccccc2Oc2nnc(N3CCN(Cc4ccccc4)CC3)cc21 | 110% (inactive)
12 | CCn1cc(C(=O)NCCc2ccccc2)c(=O)c2cc(S(=O)(=O)N3CCOCC3)ccc21 | 85% (inactive)
13 | CCOc1ccc(-c2cc(C(=O)NCCc3ccccc3)c3c(-c4ccc(C)cc4)[nH]nc3n2)cc1 | 128% (inactive)
14 | CCCc1cnc2c(c1SCC(=O)NCc1ccc(C)cc1)c(=O)n(C)c(=O)n2C | -6% (active)
15 | COc1ccc(C(=O)Nc2ccccc2C(=O)OCc2cc(=O)n3nc(C4CC4)sc3n2)cc1 | 67% (inactive)
16 | COc1cccc(NS(=O)(=O)c2ccc3c(c2)N(C)C(=O)CC(=O)N3C)c1 | 78% (inactive)
17 | CC(C)CN(CC(C)C)CC(O)Cn1cc(/C=C/C(=O)c2ccccc2)c2ccccc21 (stereo unspecified) | 40% (inactive)
18 | CS(=O)(=O)N1CCC(N2CCN(Cc3ccc(F)cc3)C(=O)C2=O)CC1 | 81% (inactive)
19 | Cc1ccc(F)cc1NC(=O)c1ccc(Cn2nc(N3CCN(c4ccccc4)CC3)ccc2=O)o1 | 127% (inactive)
20 | CCc1nn(CC(=O)Nc2ccc(NC(C)=O)cc2)c(=O)c2cc3sccc3n12 | 86% (inactive)
21 | Cc1cc(C(=O)N2CCN(c3cc(Cl)ccc3C)CC2)c2c(C)nn(-c3ccccc3)c2n1 | 136% (inactive)
22 | CCCn1c2ccccc2c2cnn(CC(=O)NCC3CCN(Cc4ccc(C)cc4)CC3)c(=O)c21 | -1% (active)
23 | COc1cc2nc(SCC(=O)Nc3c(C)cc(C)cc3C)n3nc(CCn4c(C)nc5ccccc54)nc3c2cc1OC | 91% (inactive)

Row | SMILES | survival
24 | COc1ccccc1N=C1SC(C(=O)Nc2ccccc2OC)CC(=O)N1C (stereo unspecified) | 73% (inactive)
25 | Cc1oc2ncnc(N3CCCCC3)c2c1C(=O)N1CCN(c2cccc(C(F)(F)F)c2)CC1 | 87% (inactive)
26 | Cc1cc(C)cc(N2CC(c3nc(-c4cccc(Cl)c4)no3)CC2=O)c1 (stereo unspecified) | 32% (inactive)
27 | COc1ccccc1OC(C)C(=O)Nc1cccc(-c2nc3ccccc3s2)c1 (stereo unspecified) | 29% (inactive)
28 | Cc1cccc(NC(=O)CSC2=Nc3ccccc3C3=NC(CC(=O)NCc4cccs4)C(=O)N23)c1 (stereo unspecified) | 81% (inactive)
29 | O=C(Cn1ccc2cc(S(=O)(=O)N3CCCCCC3)ccc21)NCc1ccccc1Cl | 73% (inactive)
30 | O=S1(=O)CCC(c2ccccc2)C1 (stereo unspecified) | 100% (inactive)
31 | COC(=O)c1sccc1S(=O)(=O)N(CC(=O)Nc1ccc(C)c(F)c1)c1ccc(C)c(C)c1 | -1% (active)
32 | CN1CCN(C(=O)C(=O)Nc2c3c(nn2-c2ccc(F)cc2)CSC3)CC1 | 81% (inactive)
33 | Cc1nc2ccn(Cc3cccs3)c(=O)c2cc1C(=O)Nc1ccccc1 | 91% (inactive)
34 | Cc1cc(=O)[nH]c2nnc(SCc3c(F)cccc3Cl)n12 | 140% (inactive)
35 | Cc1ccc(NC(=O)Cn2c(=O)n(Cc3ccco3)c(=O)c3sc4ccccc4c32)cc1C | 126% (inactive)
36 | Cc1ccc(Cn2c(CNC(=O)CCc3ccccc3)nc3cccnc32)cc1 | 99% (inactive)
37 | COc1ccccc1C(=O)Nc1ccc(-c2cc(C(F)(F)F)nn2-c2ccccc2)cc1 | 39% (inactive)
38 | CN1CCc2c(sc(NC(=O)CSc3ccccc3)c2-c2nc3ccccc3s2)C1 | 80% (inactive)
39 | Cc1ccc(C(Nc2ccccn2)c2ccc3cccnc3c2O)cc1 (stereo unspecified) | 6% (active)
40 | COc1ccc(NC(=O)c2cc3c([nH]c2=O)CC(c2ccccc2)CC3=O)cc1 (stereo unspecified) | 63% (inactive)
41 | Cc1ccccc1CN1CCc2nc(N3CCN(c4ccccn4)CC3)ncc2C1 | 71% (inactive)
42 | CCC(C)NC(=O)CSc1c2c(nc3cc(Cl)ccc13)CCCC2 (stereo unspecified) | 82% (inactive)
43 | CCCCn1c(SCC(=O)c2ccccc2)nc2c(sc3ccccc32)c1=O | -1% (active)
44 | CCOc1ccc(-n2c(C)nc3cc(C(=O)NCCC4=CCCCC4)ccc32)cc1 | -6% (active)
45 | O=c1cc2nc(-c3ccccc3)nc(SCc3cccc(Br)c3)n2[nH]1 | 73% (inactive)
46 | CS(=O)(=O)N1CCN(C(=O)c2ccccc2)CC1 | 110% (inactive)

Row | SMILES | survival
47 | O=C(NC1CC(=O)N(c2ccc(Cl)cc2)C1)c1ccc(S(=O)(=O)N2CCOCC2)cc1 (stereo unspecified) | 91% (inactive)
48 | CC(=O)N1CCc2c(sc3c2c(=O)n(Cc2ccccc2)c(=O)n3Cc2ccccc2Cl)C1 | 98% (inactive)
49 | Cc1cccc(NC(c2ccccc2C)c2ccc3ccc(C)nc3c2O)n1 (stereo unspecified) | -3% (active)
50 | Cc1ccc(-c2nc(C)c(CCNS(=O)(=O)c3ccc(F)c(C(F)(F)F)c3)s2)cc1 | -6% (active)
51 | Cc1cc2nnc(SCc3ccc(F)cc3)n2c2ccccc12 | -2% (active)
52 | CCOC(=O)c1scc(-c2ccc(C)cc2)c1S(=O)(=O)Nc1cc(Cl)ccc1OC | -6% (active)
53 | Cc1ccccc1C(=O)Nc1sc2c(c1C(=O)N1CCC(C)CC1)CCCC2 | 64% (inactive)
54 | CC(=O)c1nn(-c2ccc(OC(F)(F)F)cc2)nc1Nc1ccc(C)cc1 | 96% (inactive)
55 | Cc1ccccc1NC(=O)c1c(NC(=O)C(F)(F)F)sc2c1CCCCC2 | 1% (active)
56 | CC(C)c1ccc(OC(=O)c2cc(-c3ccc4c(c3)OCCO4)on2)cc1 | 46% (inactive)
57 | COC(=O)c1c(NC(=O)COc2ccc(Cl)cc2C)sc2c1CCCCC2 | 83% (inactive)
58 | Cc1cc(-c2nc3ncccc3o2)ccc1NC(=O)COc1cc(C)c(Cl)c(C)c1 | 80% (inactive)
59 | COc1cccc(-c2ccc3c(N)c(C(=O)c4ccc(F)cc4)sc3n2)c1 | 10% (active)
60 | Cc1ccc(OC(C)C(=O)Nc2nonc2-c2ccc(Br)cc2)cc1C (stereo unspecified) | 72% (inactive)
61 | CN(C)CCCNc1cc(N2CCN(C3CCCCC3)CC2)c2noc3c2c1C(=O)c1ccccc1-3 | 72% (inactive)
62 | COc1ccc(OC)c(C(=O)CC2(O)C(=O)N(Cc3ccccc3C)c3ccccc32)c1 (stereo unspecified) | 118% (inactive)
63 | COC(=O)c1cnc(N2CCN(c3ccccc3F)CC2)c2ccccc12 | 93% (inactive)
64 | CCOC(=O)Cn1c(=N)n(Cc2ccc(C(C)(C)C)cc2)c2ccccc21 | 95% (inactive)
65 | Cc1ccnc(NC(=O)c2c(C)oc3ncn(CC(C)C)c(=O)c23)c1 | 69% (inactive)
66 | Cc1ccc2cccc(NC(=O)COc3cc(C)c(Cl)c(C)c3)c2n1 | 82% (inactive)
67 | C=Cc1ccc(Cn2nc(-c3ccc(C)cc3)ccc2=O)cc1 | 57% (inactive)
68 | CCCN1C(C(=O)c2ccccc2)=C(OC(=O)COc2ccc(C)cc2)c2ccccc2S1(=O)=O | 25% (inactive)
69 | CCOc1ccc(-c2cc3c(=O)n(CC(=O)Nc4cc(F)ccc4C)ccn3n2)cc1 | 68% (inactive)

Row | SMILES | survival
70 | Cc1ccccc1C(=O)Nc1cccc(C(=O)OCc2cc(=O)n3c(C)csc3n2)c1 | 76% (inactive)
71 | CC(C)(C)OC(=O)N1CCC(c2c(C(=O)NCCN3CCOCC3)cnn2-c2ccc(F)cc2F)CC1 | -3% (active)
72 | CCN(CC)CCNc1ncnc2c1cnn2-c1cc(Cl)ccc1C | 98% (inactive)
73 | CC(C)CCn1c(SCc2cccc(F)c2)nc2ccsc2c1=O | 76% (inactive)
74 | CCC1CCCCN1C(=O)COc1ccc(F)cc1 (stereo unspecified) | 113% (inactive)
75 | CCOc1ccccc1C(=O)Nc1c(NC)c2ccccc2oc1=O | 76% (inactive)
76 | Cc1cccc(N2CCN(c3ncnc4c3cnn4-c3ccc(Cl)cc3)CC2C)c1 (stereo unspecified) | 83% (inactive)
77 | COc1cccc2cc(-c3nc(Nc4cccc(C)c4C)sc3C)c(=O)oc12 | 65% (inactive)
78 | O=C(NCc1ccc(Cl)cc1)c1cc2ccc3cccnc3c2[nH]1 | 49% (inactive)
79 | COc1cc2nc(SCc3ccc(Cl)cc3)n3nc(CCn4nc(C)cc4C)nc3c2cc1OC | 71% (inactive)
80 | CCc1nn2c(=O)c(S(=O)(=O)Nc3ccc(Br)cc3F)c(C)nc2s1 | 61% (inactive)
81 | COc1ccc(-n2c(SCC(=O)Nc3ccc4c(c3)OCO4)nc3c([nH]c4ccccc43)c2=O)cc1 | 81% (inactive)
82 | CC(=O)NCCNc1nc2c(-c3ccc(C)cc3)nnn2c2ccccc12 | 82% (inactive)
83 | COc1ccc(-c2noc(CN(C(=O)Cc3ccc(C)cc3)C(C)C)n2)cc1 | 5% (active)
84 | Cc1c(Cl)cccc1NC(=O)CC(c1cccs1)N1Cc2ccccc2C1=O (stereo unspecified) | 0% (active)
85 | C1CCC2(C1)OCC1(CO2)COC2(CCCC2)OC1 | 111% (inactive)
86 | Cc1cccc(NC(c2nnc(-c3ccccc3)o2)c2ccc(F)cc2Cl)c1C (stereo unspecified) | 55% (inactive)
87 | Cc1ccccc1CN1CCCN(CC(=O)Nc2c(C)cccc2C)S1(=O)=O | 66% (inactive)
88 | Cc1nc(N2CCCC2)c2c(C(=O)N3CCN(c4cc(Cl)ccc4C)CC3)c(C)oc2n1 | 99% (inactive)
89 | CCOC(=O)c1cccc(NS(=O)(=O)c2cc(Br)cc3c2N(C(=O)C2CC2)CC3)c1 | 151% (inactive)
90 | CCOC(=O)c1ccc(CSc2nnc3cc(C)c4ccccc4n23)cc1 | 108% (inactive)
91 | COc1ccc2cc(-c3nc(-c4ccc(N(C)C)cc4)no3)c(=O)oc2c1 | 99% (inactive)
